For experiment [1], the target named is T1, Serine/threonine-protein kinase Nek9 (Homo sapiens) (UniProt Q8TD19).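 Note: each value is a mean percent inhibition of NEK9.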
T1 sequence (whole entry): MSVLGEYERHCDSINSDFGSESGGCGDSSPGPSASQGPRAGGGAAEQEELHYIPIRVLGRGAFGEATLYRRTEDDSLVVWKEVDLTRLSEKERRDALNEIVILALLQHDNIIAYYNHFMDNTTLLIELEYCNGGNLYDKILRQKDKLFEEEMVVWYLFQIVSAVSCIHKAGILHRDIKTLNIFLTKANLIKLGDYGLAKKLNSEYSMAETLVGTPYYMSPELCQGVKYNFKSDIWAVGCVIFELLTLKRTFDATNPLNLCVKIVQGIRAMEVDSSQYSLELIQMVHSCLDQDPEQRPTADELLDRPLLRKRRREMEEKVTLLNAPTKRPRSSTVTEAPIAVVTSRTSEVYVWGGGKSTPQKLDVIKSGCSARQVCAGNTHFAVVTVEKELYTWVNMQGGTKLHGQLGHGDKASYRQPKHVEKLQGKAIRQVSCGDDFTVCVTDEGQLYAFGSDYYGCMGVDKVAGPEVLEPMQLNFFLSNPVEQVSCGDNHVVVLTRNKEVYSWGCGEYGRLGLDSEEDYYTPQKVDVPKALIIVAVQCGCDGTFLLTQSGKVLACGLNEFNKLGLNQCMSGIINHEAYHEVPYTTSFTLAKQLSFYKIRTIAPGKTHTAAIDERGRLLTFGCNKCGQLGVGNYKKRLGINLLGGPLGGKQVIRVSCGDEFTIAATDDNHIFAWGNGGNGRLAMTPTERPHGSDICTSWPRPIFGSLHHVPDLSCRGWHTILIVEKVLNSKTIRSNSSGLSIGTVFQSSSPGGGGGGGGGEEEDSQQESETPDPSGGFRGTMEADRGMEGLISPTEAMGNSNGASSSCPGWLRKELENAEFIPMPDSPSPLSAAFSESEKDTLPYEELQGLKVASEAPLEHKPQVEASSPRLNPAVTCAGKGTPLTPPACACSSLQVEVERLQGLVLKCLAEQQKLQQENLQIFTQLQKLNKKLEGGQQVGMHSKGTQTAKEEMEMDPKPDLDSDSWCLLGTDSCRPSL
As to conditions: at 1 µM.

The target of experiment [2] is Serine/threonine-protein kinase PLK1 (Homo sapiens) (UniProt P53350). As to conditions: at 0.1 µM.
For experiment [3] the target is unchanged. The note with it: at 1 µM.
For experiment [4], the target named is T2, Dual specificity protein kinase TTK (Homo sapiens) (UniProt P33981).
T2 sequence (whole entry): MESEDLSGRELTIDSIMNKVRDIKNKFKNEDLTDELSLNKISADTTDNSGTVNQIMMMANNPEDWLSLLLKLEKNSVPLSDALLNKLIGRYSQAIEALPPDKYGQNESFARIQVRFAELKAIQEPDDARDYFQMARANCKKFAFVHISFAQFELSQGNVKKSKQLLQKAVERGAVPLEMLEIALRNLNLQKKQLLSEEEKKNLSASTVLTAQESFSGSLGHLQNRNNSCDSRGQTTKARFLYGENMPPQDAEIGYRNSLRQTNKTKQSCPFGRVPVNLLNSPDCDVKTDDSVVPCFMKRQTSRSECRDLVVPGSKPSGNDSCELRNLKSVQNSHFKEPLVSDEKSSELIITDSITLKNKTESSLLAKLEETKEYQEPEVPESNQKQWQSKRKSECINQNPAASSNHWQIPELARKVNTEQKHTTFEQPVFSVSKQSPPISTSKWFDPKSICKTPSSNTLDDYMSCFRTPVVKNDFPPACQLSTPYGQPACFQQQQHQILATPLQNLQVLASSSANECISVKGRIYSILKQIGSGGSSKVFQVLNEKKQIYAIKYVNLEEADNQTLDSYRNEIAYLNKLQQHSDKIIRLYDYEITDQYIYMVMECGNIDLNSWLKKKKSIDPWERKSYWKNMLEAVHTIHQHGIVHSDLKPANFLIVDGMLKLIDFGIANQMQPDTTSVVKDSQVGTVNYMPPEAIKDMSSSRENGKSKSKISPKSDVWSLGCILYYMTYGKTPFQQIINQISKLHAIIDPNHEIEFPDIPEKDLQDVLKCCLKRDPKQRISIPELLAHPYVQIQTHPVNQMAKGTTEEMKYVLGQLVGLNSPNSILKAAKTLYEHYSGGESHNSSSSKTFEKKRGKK
The note with it: at 0.1 µM.

In experiment [5] the test system is T3, Receptor-type tyrosine-protein kinase FLT3 (Homo sapiens), P36888 [D835Y].
T3 sequence (whole entry): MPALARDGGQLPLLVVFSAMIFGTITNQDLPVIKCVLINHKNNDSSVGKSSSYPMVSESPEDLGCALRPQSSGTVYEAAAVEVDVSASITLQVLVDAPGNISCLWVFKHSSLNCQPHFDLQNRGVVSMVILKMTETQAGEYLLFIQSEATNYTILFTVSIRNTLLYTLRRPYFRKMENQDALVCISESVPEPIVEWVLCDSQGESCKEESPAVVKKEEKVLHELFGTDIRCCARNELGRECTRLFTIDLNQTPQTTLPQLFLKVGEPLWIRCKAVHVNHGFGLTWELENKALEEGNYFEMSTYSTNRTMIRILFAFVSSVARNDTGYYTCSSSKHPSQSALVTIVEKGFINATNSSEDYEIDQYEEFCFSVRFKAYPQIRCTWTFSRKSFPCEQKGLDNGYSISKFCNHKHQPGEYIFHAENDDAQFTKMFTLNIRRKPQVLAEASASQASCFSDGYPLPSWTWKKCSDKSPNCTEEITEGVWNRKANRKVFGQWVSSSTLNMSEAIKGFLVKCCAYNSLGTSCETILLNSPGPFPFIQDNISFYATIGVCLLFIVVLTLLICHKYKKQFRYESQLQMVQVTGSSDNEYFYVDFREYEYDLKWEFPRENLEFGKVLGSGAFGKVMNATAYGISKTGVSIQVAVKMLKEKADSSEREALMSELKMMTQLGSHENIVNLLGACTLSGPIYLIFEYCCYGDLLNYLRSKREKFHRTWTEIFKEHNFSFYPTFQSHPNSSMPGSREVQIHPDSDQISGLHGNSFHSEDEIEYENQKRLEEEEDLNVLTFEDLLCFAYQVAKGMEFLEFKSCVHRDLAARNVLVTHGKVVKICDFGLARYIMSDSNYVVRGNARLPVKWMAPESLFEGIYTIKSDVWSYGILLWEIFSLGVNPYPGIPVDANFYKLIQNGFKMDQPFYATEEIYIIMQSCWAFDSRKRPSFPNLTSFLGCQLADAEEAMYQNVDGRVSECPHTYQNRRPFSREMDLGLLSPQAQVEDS
The note with it: at 1 µM.

Experiment [6] has as its target Vascular endothelial growth factor receptor 3 (Homo sapiens) (UniProt P35916). The note with it: at 0.1 µM.
For experiment [7] the target is unchanged. As to conditions: at 1 µM.
The target in experiment [8] is Macrophage colony-stimulating factor 1 receptor (Homo sapiens) (UniProt P07333). The note with it: at 0.1 µM.
Experiment [9] shares this target. The note with it: at 1 µM.
The target in experiment [10] is Tyrosine-protein kinase Fyn (Homo sapiens) (UniProt P06241). The note with it: at 0.1 µM.

From ChEMBL document CHEMBL1961873, “Compounds: GSK PKIS; Assays: Nanosyn kinase panel” (2012) come the findings set out here.

Chain of Serine/threonine-protein kinase PLK1 (Homo sapiens) (P53350 whole entry): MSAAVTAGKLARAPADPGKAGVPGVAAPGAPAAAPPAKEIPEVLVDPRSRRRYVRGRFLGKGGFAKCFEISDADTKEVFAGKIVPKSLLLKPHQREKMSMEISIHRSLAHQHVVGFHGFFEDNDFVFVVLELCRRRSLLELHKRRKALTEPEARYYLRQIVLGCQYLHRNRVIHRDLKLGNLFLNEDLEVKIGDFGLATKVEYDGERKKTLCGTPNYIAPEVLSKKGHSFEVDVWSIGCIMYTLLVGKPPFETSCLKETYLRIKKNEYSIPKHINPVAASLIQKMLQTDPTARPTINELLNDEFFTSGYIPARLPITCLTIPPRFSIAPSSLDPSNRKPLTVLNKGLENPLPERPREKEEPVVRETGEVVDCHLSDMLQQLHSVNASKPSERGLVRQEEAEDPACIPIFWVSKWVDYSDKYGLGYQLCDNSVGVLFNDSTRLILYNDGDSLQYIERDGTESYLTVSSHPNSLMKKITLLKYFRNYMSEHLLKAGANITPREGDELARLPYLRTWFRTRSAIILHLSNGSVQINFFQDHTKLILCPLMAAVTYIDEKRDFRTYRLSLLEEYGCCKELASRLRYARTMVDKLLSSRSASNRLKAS
Chain of Macrophage colony-stimulating factor 1 receptor (Homo sapiens) (P07333 whole entry): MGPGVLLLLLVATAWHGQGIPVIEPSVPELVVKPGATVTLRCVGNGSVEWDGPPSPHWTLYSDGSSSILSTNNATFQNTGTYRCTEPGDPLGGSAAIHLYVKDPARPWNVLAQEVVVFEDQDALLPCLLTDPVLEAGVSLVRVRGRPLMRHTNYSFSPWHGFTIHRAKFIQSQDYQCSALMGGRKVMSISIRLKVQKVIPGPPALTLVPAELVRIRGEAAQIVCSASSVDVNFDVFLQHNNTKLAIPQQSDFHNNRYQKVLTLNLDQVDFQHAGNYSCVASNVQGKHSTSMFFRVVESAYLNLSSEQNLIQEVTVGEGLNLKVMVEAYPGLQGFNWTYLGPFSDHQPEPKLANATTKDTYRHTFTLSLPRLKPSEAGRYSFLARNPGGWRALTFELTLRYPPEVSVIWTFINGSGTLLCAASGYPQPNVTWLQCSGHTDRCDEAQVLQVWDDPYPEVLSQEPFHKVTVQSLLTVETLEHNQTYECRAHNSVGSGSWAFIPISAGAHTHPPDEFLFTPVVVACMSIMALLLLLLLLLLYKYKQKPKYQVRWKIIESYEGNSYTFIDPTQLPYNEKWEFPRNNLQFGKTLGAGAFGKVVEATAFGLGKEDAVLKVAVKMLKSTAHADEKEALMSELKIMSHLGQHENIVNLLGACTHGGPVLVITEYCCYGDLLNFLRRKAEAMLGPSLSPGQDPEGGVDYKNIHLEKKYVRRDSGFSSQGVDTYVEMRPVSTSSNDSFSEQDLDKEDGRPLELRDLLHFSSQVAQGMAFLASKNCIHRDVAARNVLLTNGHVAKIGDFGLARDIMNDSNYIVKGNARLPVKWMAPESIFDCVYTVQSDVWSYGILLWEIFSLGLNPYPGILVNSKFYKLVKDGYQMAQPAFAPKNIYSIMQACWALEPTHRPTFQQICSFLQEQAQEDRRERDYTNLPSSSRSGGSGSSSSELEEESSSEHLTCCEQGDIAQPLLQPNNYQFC
Chain of Vascular endothelial growth factor receptor 3 (Homo sapiens) (P35916 whole entry): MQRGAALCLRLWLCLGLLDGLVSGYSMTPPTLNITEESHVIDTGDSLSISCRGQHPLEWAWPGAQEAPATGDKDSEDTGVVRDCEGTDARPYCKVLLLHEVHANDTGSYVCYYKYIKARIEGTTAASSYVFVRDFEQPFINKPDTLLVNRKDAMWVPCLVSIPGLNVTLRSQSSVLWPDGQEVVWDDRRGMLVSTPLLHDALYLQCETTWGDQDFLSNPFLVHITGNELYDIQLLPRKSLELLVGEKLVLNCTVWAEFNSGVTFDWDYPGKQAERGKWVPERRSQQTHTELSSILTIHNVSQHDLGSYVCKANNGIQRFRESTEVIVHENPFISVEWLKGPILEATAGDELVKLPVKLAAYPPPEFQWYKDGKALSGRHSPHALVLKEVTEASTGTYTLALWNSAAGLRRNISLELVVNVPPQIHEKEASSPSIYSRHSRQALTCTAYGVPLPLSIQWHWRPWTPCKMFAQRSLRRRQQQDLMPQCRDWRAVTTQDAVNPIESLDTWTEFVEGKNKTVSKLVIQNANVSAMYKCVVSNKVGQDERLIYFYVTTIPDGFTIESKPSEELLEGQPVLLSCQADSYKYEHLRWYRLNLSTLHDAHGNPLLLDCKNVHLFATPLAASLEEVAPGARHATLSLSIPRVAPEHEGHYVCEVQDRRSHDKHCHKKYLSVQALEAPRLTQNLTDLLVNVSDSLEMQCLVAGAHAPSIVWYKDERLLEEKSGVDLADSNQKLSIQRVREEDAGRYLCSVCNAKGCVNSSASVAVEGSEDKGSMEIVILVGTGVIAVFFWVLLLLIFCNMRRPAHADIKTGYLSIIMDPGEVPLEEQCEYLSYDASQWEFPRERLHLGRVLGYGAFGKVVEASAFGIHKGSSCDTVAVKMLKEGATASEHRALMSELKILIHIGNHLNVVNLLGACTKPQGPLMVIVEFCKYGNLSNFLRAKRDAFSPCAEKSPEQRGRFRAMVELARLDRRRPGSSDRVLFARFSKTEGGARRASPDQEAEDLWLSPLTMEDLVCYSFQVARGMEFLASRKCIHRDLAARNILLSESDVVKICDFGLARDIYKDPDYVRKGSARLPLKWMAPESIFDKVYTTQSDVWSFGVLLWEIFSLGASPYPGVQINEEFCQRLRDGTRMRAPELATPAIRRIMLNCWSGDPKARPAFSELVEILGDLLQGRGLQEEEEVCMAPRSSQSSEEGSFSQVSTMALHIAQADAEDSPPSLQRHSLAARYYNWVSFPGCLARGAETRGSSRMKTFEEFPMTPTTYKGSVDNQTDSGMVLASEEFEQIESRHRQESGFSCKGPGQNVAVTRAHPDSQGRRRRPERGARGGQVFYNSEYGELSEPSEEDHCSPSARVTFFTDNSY
Chain of Tyrosine-protein kinase Fyn (Homo sapiens) (P06241 2-537 limits assumed): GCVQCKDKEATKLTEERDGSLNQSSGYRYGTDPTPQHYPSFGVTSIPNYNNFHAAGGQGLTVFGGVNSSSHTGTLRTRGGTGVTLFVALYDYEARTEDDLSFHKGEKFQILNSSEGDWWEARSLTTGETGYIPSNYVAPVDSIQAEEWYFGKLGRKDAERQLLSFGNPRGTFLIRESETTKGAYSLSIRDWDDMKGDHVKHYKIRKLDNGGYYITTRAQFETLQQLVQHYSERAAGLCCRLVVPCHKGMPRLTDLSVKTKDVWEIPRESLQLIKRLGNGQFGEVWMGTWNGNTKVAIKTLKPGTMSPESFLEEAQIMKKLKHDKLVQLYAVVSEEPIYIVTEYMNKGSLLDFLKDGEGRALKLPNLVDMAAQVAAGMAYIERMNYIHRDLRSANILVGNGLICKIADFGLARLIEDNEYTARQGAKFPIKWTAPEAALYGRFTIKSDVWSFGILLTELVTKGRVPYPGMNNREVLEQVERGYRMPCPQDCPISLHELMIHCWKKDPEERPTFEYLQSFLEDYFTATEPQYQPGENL

For `CS(=O)(=O)CCN(CC#N)Cc1ccc(-c2ccc3ncnc(Nc4ccc(OCc5cccc(F)c5)c(Cl)c4)c3c2)o1`, the inhibition was 3.24% in experiment [1]; 4.17% in [2]; 2.97% in experiment [3]; 2.64% in experiment [4]; 0.21% in [5]; -3.53% in experiment [6]. Moreover, the inhibition in experiment [7] was -8.49%; in [8] it was 1.14%; in experiment [9] it was 5.44%; in [10], -3.25%.
For the molecule `CCn1c(-c2nonc2N)nc2ccncc21`, the inhibition in [1] came to 5.33%; in experiment [2], 1.68%; in experiment [3], 2.44%; in experiment [4], 3.2%; in experiment [5] it was 0.13%; in experiment [6], 2.12%. Besides, the inhibition in [7] was found to be 2.74%; in experiment [8] it was 0.3%; in experiment [9] it was 0%; in experiment [10] it was 2.62%.
Consider `CN1CCC(C(=O)Nc2n[nH]c3nnc(-c4ccccc4)cc23)CC1`, for which the inhibition in [1] is 19.2%; in experiment [2], 6.37%; in [3], 4.03%; in [4], 12.6%; in experiment [5], -2.63%; in [6], 2.1%. In addition, the inhibition in experiment [7] was determined as 3.3%; in experiment [8], 0.38%; in [9], 3.05%; in experiment [10] it was 0.66%.
On to `[O-][S+]1CCN(Cc2ccc(-c3ccc4ncnc(Nc5ccc(OCc6ccccc6)c(F)c5)c4c3)o2)CC1`, for which the inhibition is 4.38% in experiment [1]; 2.17% in experiment [2]; 1.22% in experiment [3]; 5.89% in experiment [4]; 1.92% in [5]; -0.55% in [6]. The inhibition in [7] was 0.47%; in experiment [8] it was 0.26%; in [9] it was 3.3%; in [10], 0.67%.
On to `CCn1c(-c2nonc2N)nc2cnc(Oc3cccc(NC(=O)c4ccc(OCCN5CCOCC5)cc4)c3)cc21`, for which the inhibition in experiment [1] is 17%; in [2], 4.54%; in [3], 2.83%; in experiment [4] it was 10.3%; in experiment [5] it was -0.53%; in experiment [6], -0.39%. The inhibition in experiment [7] came out at 0.92%; in experiment [8] it was 1.4%; in experiment [9], 2.86%; in experiment [10], 1.07%.
Turning to `CS(=O)(=O)CCNCc1ccc(-c2ccc3ncnc(Nc4ccc(OCc5ccccc5)c(Cl)c4)c3c2)o1`, the inhibition in experiment [1] was 4.02%; in experiment [2], 2.44%; in experiment [3] it was 2.99%; in [4], 4.06%; in [5], -0.19%; in [6], 3.02%. For the same molecule, the inhibition in experiment [7] was 2.54%; in experiment [8], -2.83%; in [9] it was 10%; in experiment [10], 2.44%.
On to `N#Cc1c(NC(=O)c2cccc3ccccc23)sc2c1CCCC2`, for which the inhibition in [1] was 4.88%; in experiment [2] it was 3.77%; in experiment [3], 9.99%; in experiment [4], 11.9%; in experiment [5], -2.86%; in experiment [6], 0.07%. The inhibition in [7] is -3.88%; in experiment [8], 0.85%; in experiment [9], 1.31%; in experiment [10], 2.07%.
Regarding `COc1ccc(-c2nn3ncccc3c2-c2ccnc(Nc3ccc(Cl)c(C(F)(F)F)c3)n2)cc1`, the inhibition is 6.74% in experiment [1]; 0.21% in experiment [2]; 3.01% in experiment [3]; 5.35% in [4]; -6.5% in experiment [5]; -0.61% in [6]. The inhibition is 3.27% in experiment [7], -1.71% in [8], 5.03% in experiment [9] and 3.8% in experiment [10].
For the molecule `COc1ccccc1Nc1ncc(-c2ccccc2)o1`, the inhibition was determined as 5.41% in experiment [1]; 4.91% in experiment [2]; 4.18% in experiment [3]; 10.2% in experiment [4]; 25.5% in experiment [5]; 3.38% in [6]. In addition, the inhibition turned out to be 9.85% in [7], 12% in experiment [8], 53.5% in [9] and 4.02% in experiment [10].
With `NC(=O)c1cccc(Nc2nccc(Nc3cccc4[nH]ncc34)n2)c1`, the inhibition in experiment [1] is 7.1%; in [2], -1.69%; in experiment [3], 3.37%; in experiment [4], -7.5%; in experiment [5] it was 37.5%; in experiment [6], 5.01%. Besides, the inhibition is 33.4% in experiment [7], 3.46% in [8], 34.1% in experiment [9] and 85.9% in experiment [10].

A word on the inhibition: it is the relative decrease from the control value, in per cent.
